# Measurements reported in PubChem BioAssay AID1259400 (National Center for Advancing Translational Sciences (NCATS), 2018).
# Several values for one entry are separate records, joined by “and”; a condition that tells them apart may be missing. Equal entries are not always repeated. About 2,100 (0.6%) of roughly 350,000 compounds were called active. Not shown: some 1% with an inconclusive outcome. The sample holds actives, similar compounds and a random draw of the others, so the mix is not that of the screen. A number with no mark means an inactive call.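 How the source made its calls: active means activity change of -60% or lower, but not beyond a set lower limit; inconclusive means change between -60% and -40%, or beyond the set limit; inactive means change above -40%.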
# Molecular target: Relaxin receptor 1 (Homo sapiens) (UniProt Q9HBX9)
# Assay: qHTS Assay for Antagonists of the Relaxin Receptor RXFP1
# Settings: HEK293-RXFP1, relaxin-stimulated cAMP HTRF, 30 min; at 57.5 µM; hits give low values
# On the % scale 0 is the no-effect control and ±100 the full control effect.
# Relaxin receptor 1 (Homo sapiens), sequence (Q9HBX9 whole entry, looked up): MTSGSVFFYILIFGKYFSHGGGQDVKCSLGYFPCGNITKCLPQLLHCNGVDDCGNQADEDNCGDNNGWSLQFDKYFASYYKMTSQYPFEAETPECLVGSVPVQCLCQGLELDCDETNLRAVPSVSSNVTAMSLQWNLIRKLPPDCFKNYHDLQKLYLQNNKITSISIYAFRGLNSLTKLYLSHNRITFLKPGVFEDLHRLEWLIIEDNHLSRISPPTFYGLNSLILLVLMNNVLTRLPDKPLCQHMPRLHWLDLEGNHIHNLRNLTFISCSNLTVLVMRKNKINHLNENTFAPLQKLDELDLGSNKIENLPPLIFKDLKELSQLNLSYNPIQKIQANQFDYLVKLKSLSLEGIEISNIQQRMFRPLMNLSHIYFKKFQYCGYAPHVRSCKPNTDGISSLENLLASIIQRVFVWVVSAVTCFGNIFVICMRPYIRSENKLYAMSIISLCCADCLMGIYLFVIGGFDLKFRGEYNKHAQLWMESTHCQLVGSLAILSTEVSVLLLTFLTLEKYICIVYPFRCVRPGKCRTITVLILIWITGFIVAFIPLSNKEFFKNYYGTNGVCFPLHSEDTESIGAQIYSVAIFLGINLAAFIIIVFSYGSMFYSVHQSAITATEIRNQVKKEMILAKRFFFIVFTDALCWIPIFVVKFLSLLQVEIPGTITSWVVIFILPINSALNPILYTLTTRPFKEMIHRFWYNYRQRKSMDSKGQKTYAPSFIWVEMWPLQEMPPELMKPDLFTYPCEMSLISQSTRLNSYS
row,SMILES,"activity change, negative = inhibition"
1,Cc1ccc(Nc2c(-c3ccc(Cl)cc3)nc3sccn23)c(C)c1,-23.7%
2,CCOC(=O)c1c(C)oc2nc(C)nc(N3CCN(c4ccc(OC)cc4)CC3)c12,-3.52%
3,COC(=O)CSc1nnc(-c2cccnc2)o1,5.1%
4,Cc1ccc(-n2nc(CO)c(C(=O)NCCc3ccccc3)n2)cc1,-19.5%
5,COc1cc(OC)c(OC)cc1/C=C/c1nc2ccccc2c(=O)n1-c1ccc(Br)c(C)c1,-16.8%
6,COC(=O)C(NC(C)=O)(Nc1nc2c(s1)CCCC2)C(F)(F)F (centres undefined),-2.87%
7,Cc1ccc(CN2CCc3nc(N4CCN(C)CC4)ncc3C2)cc1,-7.68%
8,Cc1cc(C)c2oc(C(=O)Nc3ccc(S(=O)(=O)N4CCCCCC4)cc3)cc(=O)c2c1,-1.32%
9,Cc1nnc(Nc2ccccc2F)s1,3.61%
10,CCOC(=O)c1c(C)[nH]c(CCC(=O)NCCCN2CCN(c3cc(C)ccc3C)CC2)c1C,-33.7%
11,CCCCNC(=O)c1cc(-c2ccc(Cl)c(Cl)c2)on1,-6.36%
12,CCc1nc2ccc(C(=O)N3CCN(c4cccc(Cl)c4)CC3)cc2nc1CC,-23.6% and -19.3%
13,c1ccc(CN=C2Nc3ccccc3CS2)nc1,-70.7% (active)
14,COC(=O)c1ccccc1NC(=O)C(Cc1ccccc1)N1Cc2ccccc2C1=O (centres undefined),-13.9%
15,Cc1cccc(N2CCN(c3c(CN4CCCC4)c(=O)oc4ccccc34)CC2)c1C,-2.93%
16,CCOc1ccc(NS(=O)(=O)c2ccc(N)cc2)nn1,9.63%
17,CCOc1ccc(-c2cc(C)n3nc(C(=O)Nc4ccc(C)c(C)c4)cc3n2)cc1,-24%
18,Cc1ccccc1NC(=O)CSC(=O)c1ccccc1,-0.348%
19,CCOC(=O)N1CCc2c(sc(NCc3cccc(F)c3)c2C(=O)Nc2ccccc2OCC)C1,-69.1% (active)
20,O=C(CCOc1ccccc1)N(Cc1cccnc1)c1nc2ccc(Cl)cc2s1,0.968%
21,CC(C)N=C1CCCC1C(=S)SSC(=S)C1CCCC1=NC(C)C (centres undefined),-72.7% (active)
22,CCOC(=O)c1c(NC(=O)CSc2nccc(=O)[nH]2)sc(C)c1C,-91.3% (active)
23,Cc1ccc(NC(=O)c2ccco2)cc1,-9.99%

row,SMILES,"activity change, negative = inhibition"
1,COCCCNC(=O)c1c(NC(=O)c2cc(=O)c3cc(C)c(C)cc3o2)sc2c1CCCC2,-4.73%
2,CCOC(=O)c1c(C)[nH]c(=S)c(C#N)c1-c1ccccc1,-118% (active)
3,COc1cccc(-c2noc(C3CCCN(C(=O)c4ccc(F)cc4)C3)n2)c1 (centres undefined),-66.4% (active)
4,CCOc1ccc(N2CC(c3nc4ccccc4n3CCOc3ccc(OC)cc3)CC2=O)cc1 (centres undefined),-13%
5,CCOC(=O)N1CCc2c(sc3c2c(=O)n(Cc2ccccc2)c(=O)n3CC(=O)Nc2cccc(C)c2)C1,4.91%
6,O=C1C=C(c2ccc(Cl)cc2)C(=O)N1Nc1ccccc1,-62.4% (active)
7,COc1cccc(Cn2c(SCc3ccc(C(=O)N4CCC(C)CC4)cc3)nc3ccncc32)c1,0.54%
8,CCCN(CCC)CCNC(=O)c1ccc2c(c1)NC(=O)C(CS(=O)(=O)Cc1cccc(Br)c1)N2 (centres undefined),-10.4%
9,Cc1nnc(C(=O)NC(C)(C)c2nc(C(=O)NCc3ccc(F)cc3)c(O)c(=O)n2C)o1,-18.2%
10,COc1ccc(Cn2ccnc2SCC(=O)Nc2ccc3c(c2)OCO3)cc1,-2.29%
11,CC(=O)Oc1ccccc1C(=O)Nc1ncc([N+](=O)[O-])s1,-60.7% (active)
12,Cc1nc(SCC(=O)Nc2ccc(C(=O)O)cc2)n[nH]1,-9%
13,COCCn1c(=S)[nH]c2cc(C(=O)NCCc3ccc(OC)c(OC)c3)ccc2c1=O,2.84%
14,Cc1cccc(Cn2c(SCc3ccc(C(=O)N4CCC(C)CC4)cc3)nc3ccncc32)c1,-27.4%
15,CCCCNC(=O)c1ccc(-n2c(=S)[nH]c3ccccc3c2=O)cc1,-80.7% (active)
16,CCc1nc2ccc(C(=O)N3CCN(c4cc(Cl)ccc4C)CC3)cc2nc1CC,-64.4% (active)
17,C[N+](C)(CCOc1ccccc1)Cc1cccs1 (tested in a mixture with another compound),10.6%
18,Cc1cc(C)cc(OC(C)C(=O)Nc2nc3c(s2)CCCC3)c1 (centres undefined),-103% (active)
19,Cc1ccc(-c2nc(S(=O)(=O)c3ccc(C)cc3)c(N3CCCCCC3)o2)cc1,2.42%
20,O=C(NCCCN1CCN(c2cccc(Cl)c2)CC1)c1nnc(Cc2ccc(F)cc2Cl)o1,-19.5%
21,Cn1cnnc1SCC(=O)Nc1ccc(N2CCOCC2)cc1,-11.8%
22,Cc1ccc(SCc2c(C(=O)N/N=C/c3cccnc3)nnn2-c2nonc2N)cc1,-106% (active)
23,O=C(CSc1nnc(-c2ccncc2)o1)Nc1cccc(Cl)c1,-1.48%

row,SMILES,"activity change, negative = inhibition"
1,O=S(=O)(NCCS(=O)(=O)N1CCN(c2ccccc2)CC1)c1ccc(Cl)cc1,-36.9%
2,CCCS(=O)(=O)c1c(Nc2ccccc2C)sc(C(=O)c2ccccc2)c1N,-38.6%
3,COC(=O)c1cc(Cl)c(NC(C)=O)cc1OC,-14.6%
4,O=C(CN1CCN(c2ccc(Cl)cc2)CC1)c1ccccc1,6.85%
5,COc1ccc(OC)c(NC(=O)/C=C/c2ccc(C)o2)c1,-0.228%
6,COCc1c(C(=O)N/N=C\c2cccnc2)nnn1-c1nonc1N,-21.1%
7,Cn1cccc1/C=C1\SC(=O)N(CC(=O)Nc2ccc(F)cc2)C1=O,-75.7% (active)
8,O=C(COc1ccccc1Cl)Nc1ccc2nc(SCC(=O)N3CCCC3)sc2c1,0.0142%
9,CCOc1ccc(-c2nc(N)ncc2-c2ccccc2OC)c(O)c1,-16%
10,O=C(NCCS(=O)(=O)N1CCN(c2ccc(F)cc2)CC1)c1ccccc1Br,-4.07%
11,O=C(NNC(=O)C1CCN(c2ncccn2)CC1)c1ccccc1,0.68%
12,Cc1ccc(-c2cc(C(=O)Oc3ccccc3Cl)no2)cc1C,-12.2%
13,Cc1ccn2c(-c3csc(Nc4ccc(C(=O)O)cc4)n3)c(C)nc2c1,6.41%
14,CCN1CCC2(CC1)N=C(c1ccc(F)cc1)C(=S)N2C(=O)c1ccc(C)cc1,8.98%
15,O=C(Nc1nc(-c2ccco2)c(-c2ccco2)s1)c1ccco1,-61.6% (active)
16,O=C(COc1ccc(Cl)cc1)N(Cc1ccco1)Cc1ccco1,-34.6%
17,CCN(CC)S(=O)(=O)c1nnc(NC(=O)COc2ccccc2Cl)s1,-10.5%
18,O=C(CN1C(=O)S/C(=C\c2ccccc2F)C1=O)NCCCn1ccnc1,4.7%
19,O=c1c(=O)n(Cc2c(F)cccc2Cl)ccn1Cc1ccccc1,-0.809%
20,Cc1ccc(C2c3[nH]c4ccccc4c3CCN2C(=O)c2cccc(C)c2)cc1 (centres undefined),-10.4%
21,CCn1c(C)c(C)c2cc(C(=O)NCCc3cc(OC)ccc3OC)ccc21,-30.2%
22,O=C(CCl)Nc1cccc(CP(=O)(c2ccccc2)c2ccccc2)c1,-12.2%
23,CCOc1ccccc1C(=O)Nc1ccc(S(=O)(=O)N2CCCCC2c2cccnc2)cc1 (centres undefined),-12.4%

row,SMILES,"activity change, negative = inhibition"
1,Cc1ccc(-c2nc3ccccn3c2Nc2c(C)cccc2C)o1,-10.4%
2,CCOc1ccccc1NC(=O)c1ccc2c(c1)CCN2S(=O)(=O)c1ccc(C)cc1,1.03%
3,CC(Oc1ccc(Br)cc1)C(=O)NC1CCCCCC1 (centres undefined),-9.73%
4,CO/N=C(\C(=O)N[C@@H]1C(=O)N2C(C(=O)O)=C(Cn3nnc(C)n3)CS[C@H]12)c1csc(N)n1,10%
5,Cc1sc(C2C(C#N)=C(N)N(c3cccc(Cl)c3)C3=C2C(=O)CCC3)cc1CN1CCOCC1 (centres undefined),-18.6%
6,Cc1ccc2nsnc2c1NC(=O)c1ccccc1[N+](=O)[O-],-9.18%
7,CCN1CCN(c2cc(C)c3cc(NC(=O)c4cc(Cl)ccc4OC)ccc3n2)CC1,-19.5%
8,CCOc1ccc(S(=O)(=O)c2cn(Cc3ccccc3)c3ccc(OCC)cc3c2=O)cc1,-11.7%
9,CCCCOc1ccc(CN2C(=O)C(=O)c3cc(Br)cc(C)c32)cc1OC,-71.4% (active)
10,Cc1cccc(CS(=O)(=O)c2ncc(Cl)c(C(=O)Nc3ccc(F)cc3)n2)c1,-95.9% (active)
11,CC(=O)Nc1cccc(C(=O)OCC(=O)Nc2nnc(-c3ccccc3)o2)c1,-4.64%
12,S=c1[nH]nc(-c2cc(-c3ccccc3)n[nH]2)n1/N=C/c1c2ccccc2cc2ccccc12,-78.7% (active)
13,CCOC(=O)c1cnc2c(C)cc(C)cc2c1Nc1ccc(N2CCOCC2)cc1,-5%
14,C/C=C/C=N/NC(=O)c1ccncc1,14.4%
15,CCc1cccc(NC(=O)CN(C)S(=O)(=O)c2ccc3[nH]c4c(c3c2)CCCC4)c1,-7.15%
16,COc1ccc(N2CCN(C(=O)C3CCCN(C(=O)c4cc5sccc5n4C)C3)CC2)cc1 (centres undefined),-23.3%
17,CC(=O)Nc1cccc(-c2csc(Nc3cccc(C)n3)n2)c1,-62.8% (active)
18,CCOc1ccc(N(CC)S(=O)(=O)N2CCCC(C(=O)NCc3ccc(Cl)cc3)C2)cc1 (centres undefined),-18.5%
19,CC(OC(=O)CN1C(=O)c2ccccc2C1=O)C(=O)c1ccccc1 (centres undefined),6.31%
20,c1ccc(CCc2ccccn2)cc1,-14.5%
